From the supplement of paper PMC11219838
A number with no mark means an inactive call.

Tests used:
Conditions in all cases: 60 µM; 5 days; temperature: 20 °C
Meloidogyne hapla J2 = assay: proportion of mobile M. hapla J2 relative to DMSO control (fraction of DMSO control); higher = more viable, less nematicidal, active = 0.7 or less
Outline: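 About 25 M. hapla J2 were placed in each well of a 96-well plate in distilled water, and compound was pinned in to a final 60 µM with 0.6% v/v DMSO. The sealed plates were shaken at 200 rpm at 20 °C for 5 days, after which 2 µL of 1 M NaOH went into each well. Mobility was then scored under the microscope and divided by the mean value from DMSO-only wells on the same plate. Each plate held eight such DMSO wells, and two biological replicates were averaged.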

[1] = test system: Caenorhabditis elegans dauer (daf-2(e1370)); assay: proportion of mobile C. elegans dauer larvae relative to DMSO control (fraction of DMSO control); higher = more viable, less nematicidal, active = 0.63 or less; extreme values may be limits of the assay
Outline: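 Synchronized C. elegans larvae were kept for 48 h at 25 °C on MYOB plates seeded with E. coli OP50 to induce dauer formation, and roughly 20 dauers were transferred into each well of a 96-well plate containing liquid NGM. Compound was pinned in to a final concentration of 60 µM with 0.6% v/v DMSO, and the sealed plates were shaken at 200 rpm for 5 days at 20 °C. The fraction of mobile worms was scored under a dissection microscope against DMSO-only wells and averaged across two biological replicates.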

Ditylenchus dipsaci = assay: proportion of mobile D. dipsaci (mixed stage) relative to DMSO control (fraction of DMSO control); higher = more viable, less nematicidal, active = 0.86 or less; extreme values may be limits of the assay
Outline: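 Ditylenchus dipsaci nematodes were cultured on pea plants in Gamborg B-5 agar, then extracted into water through a filter funnel, and roughly 20 worms in distilled water were placed in each well of a 96-well plate. Compound was pinned in to a final concentration of 60 µM (0.6% v/v DMSO), and the sealed plates were shaken at 200 rpm for 5 days at 20 °C. Mobile worms were counted under the microscope after 2 µL of 1 M NaOH was added. Mobility is given relative to DMSO controls as the mean of two biological replicates.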

SMILES | proportion of mobile M. hapla J2 (Meloidogyne hapla J2) | proportion of mobile C. elegans dauer larvae [1] | proportion of mobile D. dipsaci (Ditylenchus dipsaci)
Cc1cc(Br)ccc1OCc1nc(-c2cccnc2)no1 | 1.05 | 1 | 1
CCOc1cc(-c2nc(-c3cccnc3)no2)cc(OCC)c1OCC | 1.05 | 1 | 1
Cc1ccccc1OCc1nc(-c2ccc(Br)cc2)no1 | 0.788 | 1 | 1
c1cc(-c2noc(C34CC5CC(CC(C5)C3)C4)n2)ccn1 | 0.941 | 1 | 1
COc1cccc(-c2nnc(SCc3ccccc3C)o2)c1 | 1.01 | 1 | 1
O=C(CSc1nnc(-c2cccc(Cl)c2)o1)Nc1ccccc1 | 0.813 | 1 | 1
CCCC(=O)Nc1ccccc1-c1nc(-c2ccncc2)no1 | 0.99 | 1 | 1
O=C(CSc1nnc(-c2ccc(Br)cc2)o1)Nc1cccc2ccccc12 | 0.923 | 1 | 1
COc1ccc(-c2noc(-c3ccccc3C)n2)cc1 | 0.898 | 0.533 (active) | 1
CCOC(=O)c1c(NC(=O)CSc2nnc(-c3ccc(Cl)cc3)o2)sc(C(C)=O)c1C | 0.809 | 1 | 1
O=C(CSc1nnc(-c2ccccc2)o1)Nc1cccc(Cl)c1 | 1 | 1 | 1
COc1ccc(CC(=O)Nc2ccc(-c3noc(-c4ccc(F)cc4)n3)cc2)cc1 | 0.978 | 1 | 1
